# In the library only some 19% were active in any assay of this set; here they are far more common.
# IL-1B inflam inh = qHTS for Inhibitors of Inflammasome Signaling: IL-1-beta AlphaLISA Primary Screen | 360,000 compounds, 4.7% hits | THP-1 LPS/ATP IL-1B secretion, AlphaLISA, 16 h; hits give low values | activity change, % at 57.5 µM | AID 743279, 2014; in the data active = activity change below about -50%; inconclusive = mostly about -30% to -49%
#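 Secreted IL-1B measured by AlphaLISA bead assay after 16 h compound exposure of THP-1 cells; compounds (final up to 57.5 uM) added 1 h before LPS (250 ng/mL) and ATP (1.25 mM) stimulation; lower signal means less secretion.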
# TDP1 cell CPT = qHTS for Inhibitors of human tyrosyl-DNA phosphodiesterase 1 (TDP1): qHTS in cells in presence of CPT; Potency, µM (series often up to 46.2 µM), hits mostly inhibitors; 420,000 compounds, 12% hits; AID 686979, 2013; chicken DT40 Tdp1-/-;hTDP1 cells + 20 nM CPT, ATP luminescence, 48 h; note: nearly all actives have a fitted effect of over 55% in size
#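 Chicken DT40 Tdp1-/- cells complemented with human TDP1, 400 cells/well, exposed to compounds plus 20 nM camptothecin for at least 48 h at 37 C; viability read as ATP content by CellTiter-Glo luminescence.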
# TDP1 inh = qHTS Assay for Inhibitors of Tyrosyl-DNA Phosphodiesterase (TDP1). recombinant TDP1, AlphaScreen DNA substrate cleavage. 350,000 compounds, 0.28% hits. Potency, µM (series often up to 130 µM), hits mostly inhibitors. Tyrosyl-DNA phosphodiesterase 1 (Homo sapiens), Q9NUW8. AID 485290, 2010; note: nearly all actives have a fitted effect of over 40% in size
# Target sequence (Q9NUW8 whole entry, looked up): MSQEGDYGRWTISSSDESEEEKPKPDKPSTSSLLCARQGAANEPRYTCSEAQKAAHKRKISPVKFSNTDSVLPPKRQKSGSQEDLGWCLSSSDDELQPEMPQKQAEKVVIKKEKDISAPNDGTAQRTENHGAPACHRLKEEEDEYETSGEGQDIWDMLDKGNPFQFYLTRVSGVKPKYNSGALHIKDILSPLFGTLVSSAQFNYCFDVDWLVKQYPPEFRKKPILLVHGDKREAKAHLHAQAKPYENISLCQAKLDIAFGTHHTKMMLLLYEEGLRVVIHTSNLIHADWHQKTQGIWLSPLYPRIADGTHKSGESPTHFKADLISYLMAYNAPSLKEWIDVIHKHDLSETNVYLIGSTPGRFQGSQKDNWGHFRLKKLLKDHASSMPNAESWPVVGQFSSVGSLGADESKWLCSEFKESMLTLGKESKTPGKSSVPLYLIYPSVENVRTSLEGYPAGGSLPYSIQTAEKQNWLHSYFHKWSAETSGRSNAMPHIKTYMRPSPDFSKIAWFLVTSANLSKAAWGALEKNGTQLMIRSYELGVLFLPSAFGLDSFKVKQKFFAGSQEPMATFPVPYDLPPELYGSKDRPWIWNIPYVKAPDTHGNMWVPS
#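 Signal: AlphaScreen proximity between streptavidin donor and anti-FITC acceptor beads on intact substrate. Reaction: Tdp1 1 nM, substrate 15 nM final, 5 min RT after 15 min compound preincubation.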
# TGFb inhibitor = qHTS for Inhibitors of TGF-b | HepG2 CAGA-GFP TGF-b/SMAD3 reporter, GFP fluorescence, 18 h; TGF-beta stimulated, 500 pg/mL final | AID 588855, 2011 | Potency, µM (top dose mostly 46.1 µM), actives largely listed as inhibitors | 410,000 compounds, 1.2% hits; note: nearly all actives have a fitted effect of over 65% in size
#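 Using HEPG2 CAGA-GFP reporter cells at 1000 cells/well, we pinned test compounds, stimulated with recombinant TGF-beta (500 pg/mL final) and measured total well GFP after 18 h.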
# DT40 TDP1 no CPT = qHTS for Inhibitors of human tyrosyl-DNA phosphodiesterase 1 (TDP1): qHTS in cells in absence of CPT. DT40 Tdp1-/- hTDP1 cells, no CPT, ATP luminescence, 48 h. Potency, µM (series often up to 46.2 µM), most hits filed as inhibitors. 420,000 compounds, 15% hits. AID 686978, 2013; note: nearly all actives have a fitted effect of over 55% in size
#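 DT40 Tdp1-/-;hTDP1 cells, no CPT (DMSO vehicle only), 400 cells/well; compounds pin-transferred; ≥48 hr, 37 °C; CellTiter-Glo 30 min RT dark, luminescence read.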
# HepG2 tox = qHTS for Inhibitors of TGF-b: Cytotox Counterscreen | HepG2 CAGA-GFP viability, ATP luminescence, 18 h | Potency, µM (top dose mostly 46.1 µM), usual class: cytotoxic | 410,000 compounds, 0.76% hits | AID 588856, 2011
#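 CellTiter-Glo luminescence gave cytotoxicity after 18 hours at 37 degrees C. The cells were HepG2 CAGA-GFP in 1% FBS DMEM, stimulated with 500 pg/mL TGF-beta after compound addition. %Activity was normalised to no-cell wells (complete cell-killing) and DMSO (no toxicity), and curves were fitted and classified.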
# Hits are given with their value; 0 = inactive; ? = inconclusive; - = not tested or not shown; [ ] = another dose, or the depositor's remark. Unless noted, calls come from the whole dose curve; as a rule, active = well fitted curve in the direction sought with a large enough effect; inconclusive = small, poorly fitted or top-dose-only effect, or another doubt; inactive = no such curve, though single readings can be large; an effect the other way counts as inactive or inconclusive.
SMILES,IL-1B inflam inh,TDP1 cell CPT,TDP1 inh,TGFb inhibitor,DT40 TDP1 no CPT,HepG2 tox
CCc1ccc(CN(Cc2cccnc2)C(=O)/C=C/c2ccc(OC)cc2)cc1,0,0,0,?,15µM,0
Cc1ccnc(NS(=O)(=O)c2ccc3ccccc3c2)n1,0,0,-,?,0,0
CCSc1nc2ccccc2c(OCc2ccc(Cl)cc2)c1C(=O)OC,-,0,0,?,?,0
FC(F)(F)c1cccc(-n2cc(-c3ccccc3)[nH]c2=S)c1,0,?,-,0,?,0
Cc1ccc(/C(N)=N/OC(=O)c2ccc3c(c2)OCO3)cc1,0,0,0,0,?,0
O=C(NCc1ccc(Cl)cc1)C1CCN(S(=O)(=O)c2ccc3c(c2)CCCN3C(=O)C2CCC2)CC1,-,16µM,0,0,21µM,0
CC[C@H](C)[C@H](NC(=O)CNC(=O)[C@H](CC(C)C)NC(=O)[C@H](CC(C)C)NC(=O)[C@H](CCC(N)=O)NC(=O)[C@H](CCC(N)=O)NC(=O)[C@H](CC(=O)O)NC(=O)[C@H](CCCCN)NC(=O)[C@H](CC(C)C)NC(=O)[C@H](Cc1ccc(O)cc1)NC(=O)[C@H](CCCNC(=N)N)NC(=O)[C@H](CCC(=O)O)NC(=O)[C@@H](NC(=O)[C@H](C)NC(=O)[C@H](CC(C)C)NC(=O)[C@@H](NC(=O)[C@@H](N)CCCNC(=N)N)[C@@H](C)CC)C(C)C)C(=O)N[C@@H](Cc1c[nH]c2ccccc12)C(=O)NCC(=O)N[C@@H](CS)C(=O)N[C@@H](CO)C(=O)O,-,-,0,-,-,-
COc1cccc(Cc2nc3cccnc3n2C2CCN(Cc3ccc(C)s3)CC2)c1,-,0,-,-,0,-
Cc1ccc(C(=O)NC2CCc3ccccc3C2=O)cc1 (centres undefined),0,?,0,0,0,0
O=S(=O)(NCC1CCCO1)c1ccc(S(=O)(=O)N(Cc2ccccc2F)C2CCCCC2)cc1 (centres undefined),0,13µM,-,?,?,0
COc1ccc(-n2cc(-c3ccc(OC)c(OC)c3)[nH]c2=S)cc1,0,0,0,?,?,0
COc1ccccc1CN1CCOc2ccc(CN3CCC(Oc4cccnc4)CC3)cc2C1,-,0[9.04 µM],-,-,?,-
Cc1ccc(NC(=O)C2CCCN(S(=O)(=O)c3ccc(F)cc3)C2)cc1 (centres undefined),-,23µM,0,?,16µM,0
CC1CN(S(=O)(=O)c2cc(C(=O)N(CCc3ccccc3)Cc3ccccc3)ccc2Cl)CC(C)O1 (centres undefined),0,12µM,0,0,10µM,0
Nc1nc(-c2ccccc2)c(-c2ccc([N+](=O)[O-])cc2)s1,0,?,0,0,?,0
CN1CCN(C2(CNC(=O)c3ccc(C(C)(C)C)cc3)CCCCC2)CC1,-,?,0,0,16µM,0
Cc1cc(C)nc(Nc2nc(C(N)Cc3ccc(C(F)(F)F)cc3)cs2)n1 (centres undefined),-81,6.5µM,-,?,6.5µM,22µM
CC(C)n1ncc2c(C(=O)Nc3ccc(S(C)(=O)=O)cc3)cc(C3CC3)nc21,0,?,0,0,?,0
COc1ccc(S(=O)(=O)NCc2cccnc2)cc1C(=O)N1CCCCC1,0,0,0,0,0,0
Cc1ccc(Cc2cnc(N3C(=N)SC(c4ccccc4)C3=O)s2)cc1 (centres undefined),0,16µM,0,?,16µM,0
CCc1ccc(C(=O)NNC(=O)CN2C(=O)NC(CC)(c3ccccc3)C2=O)cc1 (centres undefined),0,0,0[0.505 µM],0,0,0
Cc1ccc(C)c(Cn2c(C3CC(=O)N(c4ccccc4C)C3)nc3ccccc32)c1 (centres undefined),-,23µM,0,?,21µM,0
COc1ccc(C(=O)N2CCC3(CCCN(c4cccc(-c5ccccc5)c4)C3)CC2)cc1,-,?,-,-,21µM,-
COc1ccc(NC(=O)CN2CCC(C(=O)c3ccc(C)cc3)CC2)c(OC)c1,0,?,0,0,?,0
Cc1ccccc1N=C1SC(CC(=O)Nc2ccc3ccccc3c2)C(=O)N1Cc1ccccn1 (centres undefined),?,18µM,0,?,21µM,0
SMILES,IL-1B inflam inh,TDP1 cell CPT,TDP1 inh,TGFb inhibitor,DT40 TDP1 no CPT,HepG2 tox
CCOc1ccc(S(=O)(=O)N(CC(=O)Nc2ccc3c(c2)OCO3)c2ccccc2)cc1,-,0,-,0,0,0
COc1ccccc1-n1c(=O)c2c3c(sc2n(C)c1=O)CN(C(C)=O)CC3,-,0,0,0,0,0
N#C/C(=C\c1c(Cl)cccc1Cl)c1nc2ccccc2o1,?,0,0,0,0,0
CNC(=O)C1CCC(Cn2c(=O)c3sccc3n(CC(=O)Nc3cc(F)ccc3F)c2=O)CC1 (centres undefined),-,?,0,0,?,0
COc1ccc(/C=N/NC(=O)c2nn(-c3ccccc3)c(=O)c3c(N)scc23)cc1,0,10.3µM,-,0,8.2µM,0
COc1ccc(C(=O)Cn2c(C(=O)/C=C/c3ccccc3)nc3ccccc32)cc1,0,14.6µM,0,0,23.1µM,0
COc1ccc(-c2ccc([C@H]3[C@H]4C=CC[C@@H](C)[C@@H]4C(=O)N3Cc3ccccc3)c(F)c2)cc1,0,?,0,?,21µM,0
CCOc1ccc(NC(=O)c2ccc3c(=O)n4nc(Nc5ccccc5C)sc4nc3c2)cc1,-,?,0,0,6.5µM,0
C[C@H]1CN([C@@H](C)CO)S(=O)(=O)c2ccc(Br)cc2O[C@H]1CN(C)Cc1ccc(F)cc1,0,?,-,0,?,0
COc1ccc(CCNC(=O)c2ccc3c(Cl)c4c(nc3c2)CCCC4)c(OC)c1,-,16µM,0,?,18µM,0
CCOc1ccc(NC(=O)Cn2cnc3nc4c(cc3c2=O)CCCC4)cc1,-,?,0,0,0,0
O=C(Nc1cccc(-c2nc3ccccc3o2)c1)c1ccc(-c2ccc(Br)cc2)o1,-,?,-,0,10µM,0
Cc1ccc(C)c(CN2C(=O)C(=O)c3ccccc32)c1,-,1.2µM,0,0,0.92µM,0
COc1ccc(NC(=O)C(c2ccncc2)n2c(=O)c(-c3ccccc3)nc3ccccc32)cc1 (centres undefined),-56,?,-,-,?,-
Cn1c(/C(C#N)=C/c2ccncc2)nc2ccccc21,-52,?,0,0,21µM,0
Cn1c(-n2cccc2)c(-c2c(-c3ccccc3)[nH]c3c2c(=O)n(C)c(=O)n3C)c(=O)n(C)c1=O,-,0,0,0,0,0
COc1ccc(-n2cc(-c3ccccc3)[nH]c2=S)c(OC)c1,?,7.3µM,-,0,5.8µM,0
CN(C(=O)COC(=O)c1ccc(=O)n(Cc2ccccc2)n1)c1ccccc1,0,14.6µM,0,?,18.4µM,0
O=c1cc(N2CCN(c3ccccc3Cl)CC2)[nH]c(=O)n1Cc1ccc(F)cc1,0,4.6µM,0,0,1.5µM,0
COc1ccc(N2C(=S)N=C(Nc3ccccc3)C23CCCCC3)cc1,0,?,0,0,0,0
CN(C)CCOC1c2ccccc2CCc2ccc3ccccc3c21 (centres undefined),-86,?,-,?,21µM,0
CC(C)C[C@H](NC(=O)[C@H](CCCCN)NC(=O)CNC(=O)[C@H](CC(C)C)NC(=O)[C@@H](N)C(C)C)C(=O)N[C@@H](CO)C(=O)N[C@@H](CCC(N)=O)C(=O)N[C@@H](CCC(=O)O)C(=O)N[C@@H](CC(C)C)C(=O)N[C@@H](Cc1cnc[nH]1)C(=O)N[C@@H](CCCCN)C(=O)N[C@@H](CC(C)C)C(=O)N[C@@H](CCC(N)=O)C(=O)N[C@H](C(=O)N[C@@H](Cc1ccc(O)cc1)C(=O)N1CCC[C@H]1C(=O)N[C@@H](CCCNC(=N)N)C(=O)N[C@H](C(=O)N[C@@H](CC(N)=O)C(=O)N[C@H](C(=O)NCC(=O)N[C@@H](CO)C(=O)NCC(=O)N[C@H](C(=O)N1CCC[C@H]1C(N)=O)[C@@H](C)O)[C@@H](C)O)[C@@H](C)O)[C@@H](C)O,-,-,0,-,-,-
C(=C\c1ccccc1)/CN1CCN(C(c2nnnn2-c2ccc3c(c2)OCCO3)C2CC2)CC1 (centres undefined),0,23µM,-,?,15µM,0
Cc1cc(NC(=O)c2cc(-c3ccc(Cl)c(Cl)c3)on2)n(-c2ccccc2)n1,-,0,0,0,0,0

# Bioassay records as filed in PubChem.
